Here are results for 1 sequence from PMC7862700, “An all-to-all approach to the identification of sequence-specific readers for epigenetic DNA modifications on cytosine”.

Test in all cases: DAPPL (digital affinity profiling via proximity ligation, sequencing); 10 mM Tris-HCl pH 7.5, 50 mM NaCl, 1 mM DTT, 4% glycerol, room temperature, 30 min; GST-TFs on glutathione beads, 16-mer random dsDNA library, 0.1% formaldehyde crosslink after washing; high values mean tight binding
One test has as its target T1, FLI1 (Homo sapiens, UniProt Q01543 1-452).
T1 sequence: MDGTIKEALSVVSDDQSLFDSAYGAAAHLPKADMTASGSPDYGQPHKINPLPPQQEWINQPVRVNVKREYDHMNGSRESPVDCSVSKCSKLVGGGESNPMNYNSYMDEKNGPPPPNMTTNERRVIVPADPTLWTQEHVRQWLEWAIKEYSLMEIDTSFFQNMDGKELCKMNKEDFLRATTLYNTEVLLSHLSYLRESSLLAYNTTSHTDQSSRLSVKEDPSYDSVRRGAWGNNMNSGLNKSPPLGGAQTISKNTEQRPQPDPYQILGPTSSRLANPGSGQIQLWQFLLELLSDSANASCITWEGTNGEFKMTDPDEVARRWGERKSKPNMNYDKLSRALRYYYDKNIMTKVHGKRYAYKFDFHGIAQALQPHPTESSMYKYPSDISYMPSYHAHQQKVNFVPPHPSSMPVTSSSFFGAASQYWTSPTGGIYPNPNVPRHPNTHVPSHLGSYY
To be noted: protein: recombinant; tags: N-terminal GST; dsDNA, one strand shown. In a few lines: (§1)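 Pools were built from human transcription factors expressed in yeast as GST fusions, captured on glutathione beads and DNA-barcoded, along with a tag-only sample. Incubation with 200 nmole of a 16-mer random double-stranded DNA library lasted 30 min at room temperature in Tris/NaCl/DTT/glycerol buffer, and was followed by washing, 0.1% formaldehyde crosslinking, proximity ligation, PCR amplification and Illumina NextSeq500 sequencing. Binding signal is the quotient of each hexamer's read frequency for a factor and its frequency for the tag-only sample.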

Another test has as its target T2, ELK1 (Homo sapiens, UniProt P19419 1-428).
T2 sequence: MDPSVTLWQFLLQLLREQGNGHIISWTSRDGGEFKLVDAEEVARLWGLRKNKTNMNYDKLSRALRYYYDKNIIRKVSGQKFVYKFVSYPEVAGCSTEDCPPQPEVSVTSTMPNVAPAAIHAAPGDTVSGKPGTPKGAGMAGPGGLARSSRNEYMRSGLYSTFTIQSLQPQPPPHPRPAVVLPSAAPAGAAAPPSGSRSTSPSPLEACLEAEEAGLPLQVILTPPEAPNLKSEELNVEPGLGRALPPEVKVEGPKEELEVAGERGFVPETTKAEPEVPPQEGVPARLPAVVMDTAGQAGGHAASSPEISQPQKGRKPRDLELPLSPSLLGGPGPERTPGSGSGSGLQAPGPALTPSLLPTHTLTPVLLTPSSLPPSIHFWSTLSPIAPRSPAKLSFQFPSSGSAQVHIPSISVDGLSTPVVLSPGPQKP
To be noted: protein: recombinant; tags: N-terminal GST; dsDNA, one strand shown. In a few lines:
as §1

A further test addresses T3, GABPA (Homo sapiens, UniProt Q06546 1-454).
T3 sequence: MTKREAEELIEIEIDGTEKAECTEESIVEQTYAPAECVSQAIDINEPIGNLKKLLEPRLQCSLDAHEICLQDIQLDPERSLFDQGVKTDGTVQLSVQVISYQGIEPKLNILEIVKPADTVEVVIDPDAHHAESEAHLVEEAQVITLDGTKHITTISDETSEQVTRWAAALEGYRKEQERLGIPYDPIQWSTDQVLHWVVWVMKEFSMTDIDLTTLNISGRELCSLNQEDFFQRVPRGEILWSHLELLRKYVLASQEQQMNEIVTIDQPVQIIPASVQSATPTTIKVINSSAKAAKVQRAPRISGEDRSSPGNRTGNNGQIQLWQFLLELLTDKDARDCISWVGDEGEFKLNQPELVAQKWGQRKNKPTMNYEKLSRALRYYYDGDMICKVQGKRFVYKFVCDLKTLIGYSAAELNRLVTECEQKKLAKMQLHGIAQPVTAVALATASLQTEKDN
To be noted: protein: recombinant; tags: N-terminal GST; dsDNA, one strand shown. An outline of the steps:
as §1

In a further test the target is T4, ERG (Homo sapiens, UniProt P11308 1-479).
T4 sequence: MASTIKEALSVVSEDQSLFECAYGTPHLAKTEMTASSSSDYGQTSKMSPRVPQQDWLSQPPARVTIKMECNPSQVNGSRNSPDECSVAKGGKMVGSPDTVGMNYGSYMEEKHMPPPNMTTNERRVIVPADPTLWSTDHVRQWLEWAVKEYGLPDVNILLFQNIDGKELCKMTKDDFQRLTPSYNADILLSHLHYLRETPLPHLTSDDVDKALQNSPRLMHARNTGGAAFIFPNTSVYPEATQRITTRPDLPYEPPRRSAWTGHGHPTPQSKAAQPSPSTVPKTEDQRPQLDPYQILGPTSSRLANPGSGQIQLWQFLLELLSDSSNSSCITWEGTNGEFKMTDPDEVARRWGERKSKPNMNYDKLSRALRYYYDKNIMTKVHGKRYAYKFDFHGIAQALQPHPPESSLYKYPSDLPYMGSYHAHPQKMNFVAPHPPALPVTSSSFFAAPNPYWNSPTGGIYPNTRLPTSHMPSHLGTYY
To be noted: protein: recombinant; tags: N-terminal GST; dsDNA, one strand shown. In a few lines:
as §1

Another test deals with ELF1 (Homo sapiens, UniProt P32519 1-619). The note with it: protein: recombinant; tags: N-terminal GST; dsDNA, one strand shown. An outline of the steps: as §1
Chain of ELF1 (P32519 whole entry): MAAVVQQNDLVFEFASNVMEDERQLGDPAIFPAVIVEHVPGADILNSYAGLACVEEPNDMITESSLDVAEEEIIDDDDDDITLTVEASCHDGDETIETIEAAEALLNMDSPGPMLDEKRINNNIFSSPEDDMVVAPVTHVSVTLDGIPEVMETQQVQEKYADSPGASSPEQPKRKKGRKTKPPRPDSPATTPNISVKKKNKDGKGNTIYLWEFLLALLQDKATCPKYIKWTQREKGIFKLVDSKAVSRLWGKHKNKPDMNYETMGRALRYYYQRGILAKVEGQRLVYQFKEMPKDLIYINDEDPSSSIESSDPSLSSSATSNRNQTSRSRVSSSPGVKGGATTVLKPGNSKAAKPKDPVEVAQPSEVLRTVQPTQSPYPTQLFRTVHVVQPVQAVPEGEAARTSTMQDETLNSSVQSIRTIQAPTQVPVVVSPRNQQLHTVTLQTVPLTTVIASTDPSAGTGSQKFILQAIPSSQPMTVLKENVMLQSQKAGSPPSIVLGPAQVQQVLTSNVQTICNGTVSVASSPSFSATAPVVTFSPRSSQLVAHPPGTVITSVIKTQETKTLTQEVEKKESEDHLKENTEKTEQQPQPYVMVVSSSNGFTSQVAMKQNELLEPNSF
A further test has as its target T5, EHF (Homo sapiens, UniProt Q9NZC4 1-300).
T5 sequence: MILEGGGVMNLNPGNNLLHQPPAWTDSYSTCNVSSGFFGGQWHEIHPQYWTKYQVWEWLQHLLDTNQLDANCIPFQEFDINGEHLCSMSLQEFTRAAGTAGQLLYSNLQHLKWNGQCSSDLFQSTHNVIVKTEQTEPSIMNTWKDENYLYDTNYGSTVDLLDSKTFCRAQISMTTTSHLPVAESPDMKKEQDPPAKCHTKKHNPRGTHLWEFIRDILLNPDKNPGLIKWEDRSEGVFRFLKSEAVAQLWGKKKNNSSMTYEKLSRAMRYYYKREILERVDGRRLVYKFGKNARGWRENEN
To be noted: protein: recombinant; tags: N-terminal GST; dsDNA, one strand shown. In a few lines:
as §1

Another test has as its target SPI1 (Homo sapiens, UniProt P17947 1-270). To be noted: protein: recombinant; tags: N-terminal GST; dsDNA, one strand shown. In a few lines: as §1
In another test the target is SPIB (Homo sapiens, UniProt Q01892 1-262). To be noted: protein: recombinant; tags: N-terminal GST; dsDNA, one strand shown. An outline of the steps:
as §1

Another test addresses T6, ELK3 (Homo sapiens, UniProt P41970 1-407).
T6 sequence: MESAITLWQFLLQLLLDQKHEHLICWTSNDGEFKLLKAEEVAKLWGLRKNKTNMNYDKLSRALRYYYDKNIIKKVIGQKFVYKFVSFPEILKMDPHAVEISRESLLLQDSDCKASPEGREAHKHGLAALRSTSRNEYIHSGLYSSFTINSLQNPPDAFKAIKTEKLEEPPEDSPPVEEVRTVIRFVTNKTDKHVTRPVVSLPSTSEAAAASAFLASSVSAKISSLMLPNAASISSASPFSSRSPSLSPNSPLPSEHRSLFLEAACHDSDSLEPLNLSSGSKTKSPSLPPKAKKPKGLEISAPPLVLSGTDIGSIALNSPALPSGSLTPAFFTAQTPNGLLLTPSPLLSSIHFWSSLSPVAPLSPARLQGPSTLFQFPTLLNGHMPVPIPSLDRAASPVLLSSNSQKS
The note with it: protein: recombinant; tags: N-terminal GST; dsDNA, one strand shown. In a few lines:
as §1

In the next test the target is T7, FEV (Homo sapiens, UniProt Q99581 1-238).
T7 sequence: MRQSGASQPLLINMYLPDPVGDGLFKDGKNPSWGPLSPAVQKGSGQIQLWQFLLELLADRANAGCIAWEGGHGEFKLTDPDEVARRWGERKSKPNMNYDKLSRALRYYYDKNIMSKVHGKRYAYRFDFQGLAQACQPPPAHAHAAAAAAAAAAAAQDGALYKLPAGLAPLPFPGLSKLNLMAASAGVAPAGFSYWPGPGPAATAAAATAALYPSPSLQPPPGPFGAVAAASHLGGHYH
To be noted: protein: recombinant; tags: N-terminal GST; dsDNA, one strand shown. In a few lines: as §1

In the next test the target is ETV5 (Homo sapiens, UniProt P41161 1-510). To be noted: protein: recombinant; tags: N-terminal GST; dsDNA, one strand shown. An outline of the steps:
as §1

A further test deals with HSF1 (Homo sapiens, UniProt Q00613 1-529). To be noted: protein: recombinant; tags: N-terminal GST; chain copies: 3; dsDNA, one strand shown. An outline of the steps: as §1
Chain of HSF1 (Q00613 whole entry): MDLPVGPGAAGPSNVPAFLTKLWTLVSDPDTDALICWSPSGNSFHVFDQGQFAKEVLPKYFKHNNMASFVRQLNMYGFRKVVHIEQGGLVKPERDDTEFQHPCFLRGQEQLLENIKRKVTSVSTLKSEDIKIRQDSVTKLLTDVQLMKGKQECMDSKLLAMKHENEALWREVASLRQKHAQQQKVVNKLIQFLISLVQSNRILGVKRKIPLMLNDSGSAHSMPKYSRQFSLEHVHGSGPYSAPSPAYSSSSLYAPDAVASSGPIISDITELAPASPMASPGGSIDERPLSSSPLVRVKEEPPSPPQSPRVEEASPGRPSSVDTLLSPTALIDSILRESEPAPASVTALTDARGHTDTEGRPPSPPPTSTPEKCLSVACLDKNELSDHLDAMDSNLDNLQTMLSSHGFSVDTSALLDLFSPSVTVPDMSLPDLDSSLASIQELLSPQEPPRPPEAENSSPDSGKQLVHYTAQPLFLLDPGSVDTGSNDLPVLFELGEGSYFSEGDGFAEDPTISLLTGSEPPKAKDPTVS
The target of a further test is T8, SPIC (Homo sapiens, UniProt Q8N5J4 1-248).
T8 sequence: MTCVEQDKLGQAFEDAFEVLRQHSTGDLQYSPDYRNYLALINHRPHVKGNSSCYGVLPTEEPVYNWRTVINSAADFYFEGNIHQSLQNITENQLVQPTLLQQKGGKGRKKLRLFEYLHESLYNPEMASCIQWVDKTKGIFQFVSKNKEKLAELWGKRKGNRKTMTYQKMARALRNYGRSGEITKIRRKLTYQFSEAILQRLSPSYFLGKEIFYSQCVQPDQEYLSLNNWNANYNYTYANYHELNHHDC
The note with it: protein: recombinant; tags: N-terminal GST; dsDNA, one strand shown. In a few lines:
as §1

The next test addresses ELF4 (Homo sapiens, UniProt Q99607 1-663). To be noted: protein: recombinant; tags: N-terminal GST; dsDNA, one strand shown. An outline of the steps:
as §1

The target of a further test is T9, ELK4 (Homo sapiens, UniProt P28324-2 1-405).
T9 sequence: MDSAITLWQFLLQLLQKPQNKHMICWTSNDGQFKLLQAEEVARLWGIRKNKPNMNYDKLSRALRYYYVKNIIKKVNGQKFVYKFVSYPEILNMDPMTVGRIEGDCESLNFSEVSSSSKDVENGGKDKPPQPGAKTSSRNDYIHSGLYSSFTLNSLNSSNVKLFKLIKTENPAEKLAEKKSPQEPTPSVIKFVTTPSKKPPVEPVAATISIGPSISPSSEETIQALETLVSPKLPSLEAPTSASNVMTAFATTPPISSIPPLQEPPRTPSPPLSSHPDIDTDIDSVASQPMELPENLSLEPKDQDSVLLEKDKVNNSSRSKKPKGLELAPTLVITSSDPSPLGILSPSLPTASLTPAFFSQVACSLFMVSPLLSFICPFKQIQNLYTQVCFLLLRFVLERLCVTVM
The note with it: protein: recombinant; tags: N-terminal GST; dsDNA, one strand shown. In a few lines: as §1

For the next test, the target named is T10, ETV2 (Homo sapiens, UniProt O00321 1-342).
T10 sequence: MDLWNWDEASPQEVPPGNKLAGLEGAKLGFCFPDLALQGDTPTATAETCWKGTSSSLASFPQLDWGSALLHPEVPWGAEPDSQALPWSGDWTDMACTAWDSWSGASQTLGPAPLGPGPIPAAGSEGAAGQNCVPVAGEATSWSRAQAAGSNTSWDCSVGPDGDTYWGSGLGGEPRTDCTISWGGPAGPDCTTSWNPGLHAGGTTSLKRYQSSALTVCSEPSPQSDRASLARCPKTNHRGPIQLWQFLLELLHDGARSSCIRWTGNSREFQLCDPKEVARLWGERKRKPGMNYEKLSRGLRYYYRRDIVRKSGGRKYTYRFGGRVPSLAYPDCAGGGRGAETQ
To be noted: protein: recombinant; tags: N-terminal GST; dsDNA, one strand shown. In a few lines:
as §1

A further test deals with T11, ELF3 (Homo sapiens, UniProt P78545 1-371).
T11 sequence: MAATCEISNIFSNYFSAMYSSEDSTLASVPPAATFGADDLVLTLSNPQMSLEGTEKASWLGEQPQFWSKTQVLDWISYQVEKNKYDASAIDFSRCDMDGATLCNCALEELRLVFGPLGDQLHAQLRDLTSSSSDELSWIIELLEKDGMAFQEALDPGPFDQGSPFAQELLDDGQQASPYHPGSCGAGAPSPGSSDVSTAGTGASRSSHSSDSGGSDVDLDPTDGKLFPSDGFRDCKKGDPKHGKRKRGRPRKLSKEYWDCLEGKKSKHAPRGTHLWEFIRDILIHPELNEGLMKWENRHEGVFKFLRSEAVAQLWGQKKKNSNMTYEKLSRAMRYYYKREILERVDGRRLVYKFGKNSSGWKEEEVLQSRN
The note with it: protein: recombinant; tags: N-terminal GST; dsDNA, one strand shown. In a few lines:
as §1

A further test deals with CRX (Homo sapiens, UniProt O43186 1-299). To be noted: protein: recombinant; tags: N-terminal GST; dsDNA, one strand shown. In a few lines:
as §1

For another test, the target named is ETV1 (Homo sapiens, UniProt P50549 1-477). The note with it: protein: recombinant; tags: N-terminal GST; dsDNA, one strand shown. An outline of the steps: as §1
Chain of ETV1 (P50549 whole entry): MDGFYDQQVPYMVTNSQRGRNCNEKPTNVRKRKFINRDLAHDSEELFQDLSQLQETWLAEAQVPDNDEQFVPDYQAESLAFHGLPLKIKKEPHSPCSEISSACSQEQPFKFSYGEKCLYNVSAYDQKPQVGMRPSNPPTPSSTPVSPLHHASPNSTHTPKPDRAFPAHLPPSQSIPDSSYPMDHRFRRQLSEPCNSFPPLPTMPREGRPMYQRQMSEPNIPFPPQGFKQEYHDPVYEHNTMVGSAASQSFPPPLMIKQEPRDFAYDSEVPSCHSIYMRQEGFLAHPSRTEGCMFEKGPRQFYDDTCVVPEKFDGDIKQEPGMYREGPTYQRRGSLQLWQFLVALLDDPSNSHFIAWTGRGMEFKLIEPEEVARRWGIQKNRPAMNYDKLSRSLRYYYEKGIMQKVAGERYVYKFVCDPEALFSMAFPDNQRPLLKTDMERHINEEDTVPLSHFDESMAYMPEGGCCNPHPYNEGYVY

Chain of ETV5 (P41161 whole entry): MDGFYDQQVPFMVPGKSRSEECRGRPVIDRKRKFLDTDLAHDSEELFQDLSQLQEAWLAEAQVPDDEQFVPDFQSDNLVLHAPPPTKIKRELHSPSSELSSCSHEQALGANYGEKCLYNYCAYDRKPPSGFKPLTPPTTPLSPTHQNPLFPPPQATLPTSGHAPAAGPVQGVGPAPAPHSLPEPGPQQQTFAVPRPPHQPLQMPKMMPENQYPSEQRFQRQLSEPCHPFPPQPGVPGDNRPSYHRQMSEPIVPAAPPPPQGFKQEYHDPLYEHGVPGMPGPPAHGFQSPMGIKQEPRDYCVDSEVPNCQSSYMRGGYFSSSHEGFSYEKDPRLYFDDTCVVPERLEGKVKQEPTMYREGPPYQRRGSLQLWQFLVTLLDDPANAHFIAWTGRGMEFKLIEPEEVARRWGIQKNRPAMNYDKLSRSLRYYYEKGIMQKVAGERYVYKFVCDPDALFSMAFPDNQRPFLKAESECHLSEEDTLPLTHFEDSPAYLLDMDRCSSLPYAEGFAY
Chain of SPIB (Q01892 whole entry): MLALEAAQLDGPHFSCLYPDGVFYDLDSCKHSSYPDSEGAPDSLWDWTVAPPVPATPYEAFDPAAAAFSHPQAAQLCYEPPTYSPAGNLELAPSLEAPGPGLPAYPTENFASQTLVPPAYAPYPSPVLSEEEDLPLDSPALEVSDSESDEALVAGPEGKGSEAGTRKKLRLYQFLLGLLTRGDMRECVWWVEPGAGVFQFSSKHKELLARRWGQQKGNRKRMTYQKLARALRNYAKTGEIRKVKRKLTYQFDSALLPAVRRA
Chain of ELF4 (Q99607 whole entry): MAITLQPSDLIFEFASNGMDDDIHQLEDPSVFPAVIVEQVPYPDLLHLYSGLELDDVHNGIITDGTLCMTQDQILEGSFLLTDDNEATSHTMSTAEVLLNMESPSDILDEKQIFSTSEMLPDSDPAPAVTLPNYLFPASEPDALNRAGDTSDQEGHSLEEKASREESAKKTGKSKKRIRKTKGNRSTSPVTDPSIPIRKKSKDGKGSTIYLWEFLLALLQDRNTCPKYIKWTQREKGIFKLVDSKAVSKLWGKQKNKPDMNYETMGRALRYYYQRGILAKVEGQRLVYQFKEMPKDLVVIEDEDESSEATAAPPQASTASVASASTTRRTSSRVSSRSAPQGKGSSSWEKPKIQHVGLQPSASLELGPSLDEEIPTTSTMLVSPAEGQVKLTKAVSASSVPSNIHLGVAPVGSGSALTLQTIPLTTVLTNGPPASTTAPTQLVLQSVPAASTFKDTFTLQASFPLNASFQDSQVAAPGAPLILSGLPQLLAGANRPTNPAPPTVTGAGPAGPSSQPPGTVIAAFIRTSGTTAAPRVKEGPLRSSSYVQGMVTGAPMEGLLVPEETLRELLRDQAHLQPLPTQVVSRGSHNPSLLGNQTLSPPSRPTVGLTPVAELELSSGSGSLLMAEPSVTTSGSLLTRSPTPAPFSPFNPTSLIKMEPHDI
Chain of CRX (O43186 whole entry): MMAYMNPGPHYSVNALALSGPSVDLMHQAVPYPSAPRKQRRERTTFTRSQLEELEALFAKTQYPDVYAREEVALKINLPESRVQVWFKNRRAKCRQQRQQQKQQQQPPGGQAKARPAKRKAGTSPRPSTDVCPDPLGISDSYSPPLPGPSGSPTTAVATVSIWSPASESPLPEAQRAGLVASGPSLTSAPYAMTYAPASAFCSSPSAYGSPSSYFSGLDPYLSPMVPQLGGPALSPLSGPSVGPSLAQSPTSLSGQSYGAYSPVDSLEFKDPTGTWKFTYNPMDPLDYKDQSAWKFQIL

Regarding TATAGC, the binding signal in the test with FLI1 was 1.2 fold enrichment (6-mer frequency, TF over GST control); with ELK1, 1.22 fold enrichment (6-mer frequency, TF over GST control); in the test with GABPA it was 1.26 fold enrichment (6-mer frequency, TF over GST control); with ERG, 1.2 fold enrichment (6-mer frequency, TF over GST control); with ELF1 it was 1.21 fold enrichment (6-mer frequency, TF over GST control); with EHF it was 1.17 fold enrichment (6-mer frequency, TF over GST control). In addition, the binding signal is 1.16 fold enrichment (6-mer frequency, TF over GST control) with SPI1; 1.18 fold enrichment (6-mer frequency, TF over GST control) with SPIB; 1.1 fold enrichment (6-mer frequency, TF over GST control) with ELK3; 1.19 fold enrichment (6-mer frequency, TF over GST control) in the test with FEV; 1.37 fold enrichment (6-mer frequency, TF over GST control) with ETV5; 1.17 fold enrichment (6-mer frequency, TF over GST control) with HSF1. Besides, the binding signal is 1.31 fold enrichment (6-mer frequency, TF over GST control) with SPIC; 1.15 fold enrichment (6-mer frequency, TF over GST control) with ELF4; 1.29 fold enrichment (6-mer frequency, TF over GST control) with ELK4; 1.13 fold enrichment (6-mer frequency, TF over GST control) in the test with ETV2; 1.27 fold enrichment (6-mer frequency, TF over GST control) with ELF3; 1.44 fold enrichment (6-mer frequency, TF over GST control) with CRX. The binding signal in the test with ETV1 is 1.13 fold enrichment (6-mer frequency, TF over GST control).
